Assay outcomes from PubChem.
Glioma ERSR ind – inducers of ER stress response in human glioma cells | Potency, µM, hits mostly activators | U87-MG GRP78 promoter luciferase reporter, 16 h | 420,000 tested, 0.02% active; also: series mostly up to about 76 µM; nearly all actives have a fitted effect of over 35% in size
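Stably transfected U87-MG human glioma cells carrying a GRP78-based luminescent sensor were seeded at 1000 cells/well, pin-dosed with compounds and incubated 16 h. Luciferase reagent was then added, and end-point luminescence was read after 10 min at room temperature.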
Abeta yeast res – compounds reversing amyloid beta toxicity in yeast; yeast expressing A-beta42, growth rescue, OD600, 48 h; response scale: 0% DMSO, 100% iron-clioquinol control; Potency, µM (series often up to 46.1 µM), usual class: activators; 410,000 tested, 0.063% active; AID 1347071; also: nearly all actives have a fitted effect of over 55% in size
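Yeast growth medium received pinned compounds, then yeast cells expressing toxic A-beta were added; plates incubated at 30 C for 48 hr. Growth read as absorbance at 600 nm, normalized to DMSO and equimolar FeCl3 plus clioquinol controls.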
FUS suppressor – suppressors of FUS proteinopathy in yeast. S. cerevisiae FUS-expressing, growth rescue, OD600, 24 h. Potency, µM (doses to about 76.6 µM), most hits filed as activators. 390,000 tested, 0.24% active; also: nearly all actives have a fitted effect of over 55% in size
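Yeast FUS proteinopathy model; galactose-induced FUS (2%), starting OD 0.005. Cpds in dilution series, 24hr, 30C, 99% humidity. Abs 600 nm growth. Pos ctrl CP55940 (top 92uM final); neg ctrl DMSO.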
aSyn yeast inh – inhibitors of alpha-synuclein toxicity in yeast; 370,000 tested, 0.14% active; AID 652106; Potency, µM (top dose mostly 46.1 µM), most hits filed as activators; Yeast expressing alpha-synuclein, growth rescue, BacTiter-Glo, 24 h; also: nearly all actives have a fitted effect of over 65% in size
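Screening used galactose-induced yeast with toxic alpha-synuclein levels, exposed to compound for 24 hr at 30 deg C. Cell growth, read with BacTiter-Glo luminescence, gave the measured signal.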
MBNL1-CUG inh – MBNL1-poly(CUG) RNA binding inhibition; 280,000 tested, 0.036% active; TR-FRET MBNL1-His/biotin-(CUG)12 binding, 665/545 ratio; Potency, µM (series often up to 57.5 µM), hits mostly inhibitors; active = well fitted inhibition curve with a large enough effect in the signal ratio, with a control signal flat, not every such curve was filed as active; inconclusive = small, poorly fitted or top-dose-only effect, or effect the other way, or a change in a side signal; inactive = no such curve, though single readings can be large or run the other way; the % refers to the signal ratio
Target sequence (Q9NR56 whole entry, looked up): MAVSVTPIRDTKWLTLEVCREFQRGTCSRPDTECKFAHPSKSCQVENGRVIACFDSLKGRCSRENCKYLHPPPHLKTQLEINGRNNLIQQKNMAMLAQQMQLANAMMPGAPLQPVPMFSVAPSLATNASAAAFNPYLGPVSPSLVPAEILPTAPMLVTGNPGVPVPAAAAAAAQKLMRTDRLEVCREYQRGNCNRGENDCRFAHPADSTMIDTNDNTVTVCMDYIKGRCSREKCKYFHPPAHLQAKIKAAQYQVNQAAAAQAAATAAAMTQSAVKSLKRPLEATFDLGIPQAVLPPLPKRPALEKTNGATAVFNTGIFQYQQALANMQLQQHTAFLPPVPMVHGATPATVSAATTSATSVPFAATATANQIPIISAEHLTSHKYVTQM
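His-tagged MBNL1 binding to biotinylated (CUG)12 RNA was measured by TR-FRET using terbium anti-His antibody (0.055 ng/ul final) and streptavidin-XL665 (5 nM final). Compounds were titrated 92 nM to 58 uM; 60 min at room temperature.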
TDP-43 yeast inh – inhibitors of TDP-43 toxicity in yeast | TDP-43 expressing yeast growth rescue, BacTiter-Glo, 24 h | Potency, µM (top dose mostly 46.1 µM), usual class: activators | 410,000 tested, 1.8% active; also: nearly all actives have a fitted effect of over 50% in size
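Galactose-induced TDP-43 yeast, OD600=0.02, compound pinned; 24 hr, 30 deg C; BacTiter-Glo luminescence for growth. Inhibitors of TDP-43 toxicity read as activators.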
Numbers stand for hits; - = inactive; ? = inconclusive; . = no result given; ! = repeats disagree. Sampled rows, rich in hits. Any-hit rate of the full collection: about 2%. Unless noted, calls follow the shape of the dose curve; as a rule, active = well fitted curve in the direction sought with a large enough effect; inconclusive = small, poorly fitted or top-dose-only effect, or another doubt; inactive = no such curve, though single readings can be large; an effect the other way counts as inactive or inconclusive.

SMILES | Glioma ERSR ind | Abeta yeast res | FUS suppressor | aSyn yeast inh | MBNL1-CUG inh | TDP-43 yeast inh
Cc1ccc(S(=O)(=O)c2nc(-c3cccs3)oc2SC(C)C)cc1 | - | - | - | . | . | -
CNC(=O)[C@@H]1C[C@H](Sc2nc3ccccc3[nH]2)CN1Cc1cccc(C(F)(F)F)c1 | - | . | . | . | . | .
O=C(N/N=C/c1ccc(N2CCOCC2)cc1)c1ccccc1OCCOc1ccccc1 | - | - | - | - | ? | 25µM
Cc1nc2c(nc1C)C(=O)c1ccccc1C2=O | - | - | . | - | . | 18µM
c1ccc2c(c1)nc(N1CCOCC1)c1nncn12 | - | - | - | - | - | -
COc1ccc(C2=NN(C(=O)CSc3nc4ncc(Cl)cc4[nH]3)C(c3ccco3)C2)cc1 (configuration not stated) | - | - | ? | - | - | 35µM
COc1ccc(C2=NS(=O)(=O)N(C)C(C(=O)N3CCC(C)CC3)=C2)cc1 | - | - | - | - | - | -
Cc1ccc(C2=NN(C(=O)CSc3nc4ncc(Cl)cc4[nH]3)C(c3ccco3)C2)cc1 (configuration not stated) | - | - | - | - | - | -
Cc1ncc2c(c1CNC(=O)c1ccc3c(c1)OCO3)CCN(C(=O)c1ccc3ccccc3c1)C2 | - | . | . | . | . | .
Cc1ccc(N2CCN(C(=O)c3c(C)oc4ncnc(N5CCCCC5)c34)CC2)c(C)c1 | - | - | ? | . | . | ?
CCOc1ccc(NC(=O)CSc2nc3nc(C)c(Cc4ccccc4)c(C)n3n2)cc1 | - | - | - | . | . | 25.1µM
CCOc1ccc(OCCCC(=O)O)cc1 | - | - | - | - | - | 12.6µM
CC(C)S(=O)(=O)c1oc(-c2ccc(F)cc2)nc1S(=O)(=O)c1ccccc1 | - | - | - | . | . | 12.6µM
COc1cccc(CNC(=O)c2c(OC)cc(=O)n3c2CCN(C(=O)C2CC24CCCCC4)CC3)c1 (configuration not stated) | - | . | . | . | . | .
COc1ccccc1-c1ccc2c(c1)C(C)(Cc1ccc(F)c(Cl)c1)C(=O)N2 (configuration not stated) | - | - | ? | - | . | -
CCC(C)Sc1ccc(-c2nc3ccc(C)cn3c2NCc2ccccc2)cc1OC (configuration not stated) | - | - | ? | - | . | -
Cc1ccc(C2=NC3(CCCC3)N=C2SCC(=O)Nc2ccc3c(c2)OCCO3)cc1 | - | - | - | - | ? | -
COc1ccc(/C=N\NC(=O)CN2CCN(Cc3ccccc3)CC2)cc1OCc1ccccc1 | . | . | - | . | . | .
CC(C)(C)n1ncc2c(=O)n(Cc3ccc(-c4ccccc4C#N)cc3)cnc21 | - | . | . | . | . | .
CC1(C)N=C(SCC(=O)Nc2ccccc2)C(c2ccc(Cl)cc2)=N1 | - | - | - | - | - | 18µM
COC(C(=O)C(O)C(C)O)C1Cc2cc3cc(OC4CC(OC5CC(O)C(O)C(C)O5)C(O)C(C)O4)c(C)c(O)c3c(O)c2C(=O)C1OC1CC(OC2CC(OC3CC(C)(O)C(O)C(C)O3)C(O)C(C)O2)C(O)C(C)O1 (configuration not stated) | - | . | . | - | . | .
O=C(NCCc1ccccc1)c1sc2ncccc2c1-n1cccc1 | - | - | - | . | . | 22µM
Cc1c(C(=O)NCC2COCCO2)cnn1-c1ncc2c(n1)-c1ccccc1CC2 (configuration not stated) | - | . | . | . | . | .
O=C(c1ccc(Cl)cc1)c1ccc(CN2C(=O)c3ccccc3C2=O)o1 | - | - | - | - | - | 14µM
CCC1C(=O)NCCN1Cc1ccc2c(c1)CN(Cc1cccc(OC)c1OC)CCO2 (configuration not stated) | - | . | . | . | . | .
SMILES | Glioma ERSR ind | Abeta yeast res | FUS suppressor | aSyn yeast inh | MBNL1-CUG inh | TDP-43 yeast inh
Cc1cc(Cl)ccc1OCC(=O)NNC(=O)C1CCN(c2ncnc3sc(C)c(C)c23)CC1 | - | - | ? | - | . | 22.4µM
O=C(CCl)NCc1cc(-c2ccc(Cl)cc2)no1 | - | - | - | - | . | 10µM
Cc1ccc(-n2ncc3c(NCCc4ccccc4)ncnc32)cc1C | - | - | - | . | . | ?
Cc1c[nH]c2cccc(-c3cc4ccccc4o3)c12 | . | . | - | . | . | .
Cc1c(C(=O)N2CCN(c3ccccc3F)CC2)sc2nc(-c3ccccc3)cn12 | - | - | - | - | - | 14µM
O=C(NNc1nc2cc3c(cc2s1)OCCO3)c1ccc(F)cc1 | - | ? | - | - | - | 10µM
COc1ccc(-c2nnc(SCC(=O)Nc3cc(F)ccc3C)o2)cc1 | - | ? | - | - | - | 11.2µM
O=C(Nc1ccc2c(c1)CCC2)c1cccc(S(=O)(=O)N2CCN(c3ccccc3)CC2)c1 | - | - | 14µM | - | - | -
CCc1ccc(-c2ccc(C(=O)O)cc2)nc1 | - | - | - | - | - | 35µM
CCN(CC)/[N+]([O-])=N/OCOC(=O)C(C)c1ccc2cc(OC(C)=O)ccc2c1 (configuration not stated) | - | . | . | - | . | .
COc1ccc(NC(=O)CN(C)C(=O)c2ccc(N3CCCCC3)c([N+](=O)[O-])c2)cc1 | - | - | - | - | . | ?
CC(=O)N[C@@H]1C[C@@H]2O[C@H](CO)CC[C@@H]2O[C@@H]1CCc1ccc(C#CC2(O)CCCC2)cc1 | . | . | - | . | . | .
O=C(NNc1nc2cc3c(cc2s1)OCO3)c1ccc(F)cc1 | - | - | - | - | ? | -
O=C1c2ccccc2NC(c2ccc(-c3ccc(F)cc3)o2)N1O (configuration not stated) | - | - | - | . | . | .
CN1CC=C(c2ccccc2)N(c2ccc(Cl)cc2)C1=O | . | . | - | . | . | .
CCOC(=O)Cc1csc(NC(=O)COc2ccc3ccccc3c2)n1 | - | ? | - | - | - | 13µM
COc1ccc(N2CCN(C(=O)CSc3ncnc4scc(-c5ccc(C)cc5)c34)CC2)cc1 | - | - | - | - | . | 11µM
CCOC(=O)/C(=N/Nc1ccc(OC)cc1)N1CCCc2ccccc21 | - | - | - | - | - | 13µM
Cc1ccc(N2CCN(C(=O)C3CCCN(c4ncnc5c4nc4n5CCCCC4)C3)CC2)c(C)c1 (configuration not stated) | - | . | - | - | - | -
Cn1c(=O)c2cc(NC(=O)Cc3ccccc3F)ccc2n1-c1ccc(C(C)(C)C)cc1 | - | - | ? | ? | . | -
CCOc1ccccc1C(=O)Nc1cccc2ccccc12 | - | - | - | - | - | ?
O=C(CSc1ncc(-c2ccccc2)[nH]1)Nc1ccccc1 | - | - | - | - | - | -
Cc1cccc(N2CCN(C(=O)c3c(C)oc4ncnc(N5CCOCC5)c34)CC2)c1C | - | - | - | . | . | 20µM
CCCCC1(C)NC(=O)c2c(C)sc(C(=O)OCC)c2N1 (configuration not stated) | - | - | - | - | - | 20µM
COc1ccc([C@@H]2[C@@H]3C(=O)N(C(C)(C)C)C(=O)[C@@H]3[C@]3(Cc4ccccc4)C(=O)N(c4cccc(Cl)c4)C(=O)N23)cc1 | - | - | 28.2µM | - | . | -
Cc1ccc(Nc2nc(CSc3nnc(-c4ccc(F)cc4)n3C)cs2)cc1 | - | - | . | - | - | 18µM
Cc1[nH]nc2ncc(C(=O)c3ccccc3O)cc12 | - | - | 13µM | - | - | -
